Screens from PubChem.
Pf Dd2 inh: inhibitors of Plasmodium falciparum Dd2 growth | AID 1347417 | P. falciparum Dd2 growth, SYBR Green, 72 h | 120,000 tested, 4.3% active | Potency, µM (doses to about 28.9 µM), usual class: inhibitors; active = well fitted inhibition curve with a large enough effect; also: nearly all actives have a fitted effect of over 65% in size
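Infected erythrocytes (Dd2, 0.3% parasitemia, 2.5% hematocrit final) are added to compound in RPMI-1640/Albumax II medium, grown 72 h at 37C in low oxygen, then lysed with saponin/Triton-X containing SYBR Green and read by fluorescence.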
Numbers stand for hits; [ ] = another dose, or the depositor's remark. This excerpt belongs to a sample that is enriched for hits.

Results for O=C(NC1CCCC1)c1ccc2c(=O)n(Cc3ccccc3)c(SCc3cccc(F)c3)nc2c1 ?
Pf Dd2 inh: inactive

Results for O=C(CCC1CCCN(C(=O)Cc2c[nH]c(=O)[nH]c2=O)C1)Nc1ccccc1F (centres undefined) ?
Pf Dd2 inh: inactive

What do the screens show for `C#CCN(C)Cc1nc(C2(O)CCN(C)CC2)cs1`?
Pf Dd2 inh: inactive

Results for CCNC(=O)N1CCC(c2noc(COCCOC)n2)CC1 ?
Pf Dd2 inh: inactive

How did CC(C)(C)NC(=O)Cn1ccn2nc(-c3ccc(F)cc3)c(CO)c2c1=O do in these assays?
Pf Dd2 inh: inactive

How did C#CCN(C)Cc1nc(C2(O)CCN(CC3CC3)CC2)cs1 do in these assays?
Pf Dd2 inh: inactive

Results for CCOc1ccc(CCNC(=O)c2cn(-c3cccc(OC)c3)c(=O)c3ccccc23)cc1 ?
Pf Dd2 inh: inactive

How did C[C@@H](NC(=O)C1CCCCC1)c1c(-c2ccc(F)cc2)noc1C(=O)O do in these assays?
Pf Dd2 inh: inactive

What do the screens show for `Clc1cccc(N2CCN(C3CCCN(CCCc4ccccc4)C3)CC2)c1` (centres undefined)?
Pf Dd2 inh: inactive

What do the screens show for `Cc1ccc(CN2C(=O)[C@@H]3C[C@@H](O)CN3C3(CN(CC(C)C)C3)C2=O)o1`?
Pf Dd2 inh: inactive

How did COc1ccc(NC(=O)Cn2cccc2-c2nc(-c3ccc(F)cc3)no2)cc1Cl do in these assays?
Pf Dd2 inh: 11µM

How did C1CC2(CCN1)CC(OCC1CC1)CCO2 (centres undefined) do in these assays?
Pf Dd2 inh: inactive

How did CCS(=O)(=O)N1CCCC(Cc2ncc(C)n2Cc2ccc(F)cc2)C1 (centres undefined) do in these assays?
Pf Dd2 inh: 1.78µM

How did Cc1noc(C)c1CN1CCN(c2ccc(F)cc2)CC1 do in these assays?
Pf Dd2 inh: inactive

What do the screens show for `Cc1ccc(C(=O)N2CC[C@@H]3CN(S(C)(=O)=O)[C@@H]3C2)c(=O)[nH]1`?
Pf Dd2 inh: inactive

Results for COCCNC[C@@H]1C=C(C)[C@H](Cc2nnc(-c3ccc(N(C)C)cc3)o2)C[C@H]1C(C)C ?
Pf Dd2 inh: 3.55µM

Results for C#CC(C)(CC)NC(=O)c1cnn2c(C(F)F)cc(-c3ccccc3OC)nc12 (centres undefined) ?
Pf Dd2 inh: inactive

Results for Clc1cc(Cl)cc(NC2CNC2)c1 ?
Pf Dd2 inh: 22.4µM

How did CCCCn1c(NCc2ccc(OC)cc2O)nc2ccccc21 do in these assays?
Pf Dd2 inh: 7.9µM

How did COc1ccc2[nH]c3c(c2c1)CCN(C)C31CCN(C(=O)c2cccn2C)CC1 do in these assays?
Pf Dd2 inh: inactive

Results for Cc1ccc(C)c(NS(=O)(=O)c2ccc3c(c2)n(C)c(=O)n3C)c1 ?
Pf Dd2 inh: inactive

What do the screens show for `CCCCC(=O)N1c2ccccc2C(C)(c2ccccc2)CC1(C)C` (centres undefined)?
Pf Dd2 inh: inactive

Results for CCOc1ccc(-c2nc(C3CC(=O)N(c4ccc(F)cc4)C3)no2)cc1OCC (centres undefined) ?
Pf Dd2 inh: inactive

How did Cc1ccc(-c2nc3cc(Cl)ccc3o2)cc1NC(=O)c1cc([N+](=O)[O-])ccc1N1CCOCC1 do in these assays?
Pf Dd2 inh: inactive

What do the screens show for `COc1ccc(C(=O)CN2C(=O)N(c3cc(C)ccc3C)S(=O)(=O)c3ccccc32)cc1`?
Pf Dd2 inh: inactive

Results for COc1ccc(-c2nc(CSCC(=O)N3CCN(c4ccccc4)CC3)c(C)o2)cc1 ?
Pf Dd2 inh: 7.1µM

How did O=C1COCCN1C1CCN(Cc2cncs2)CC1 do in these assays?
Pf Dd2 inh: inactive

What do the screens show for `CS(=O)(=O)c1ccc(N2CCN(C(=O)CC3COCCN3)CC2)c(F)c1` (centres undefined)?
Pf Dd2 inh: inactive

How did CCOC(=O)c1c(NC(=O)c2ccc(S(=O)(=O)N(C)C)cc2)sc2c1CCN(C)C2 do in these assays?
Pf Dd2 inh: inactive

Results for CCc1cnc(N)nc1N(C)CCC(O)c1ccccc1 (centres undefined) ?
Pf Dd2 inh: inactive

Results for Cc1cccc(Nc2nc(N)nc(CN3CC[C@@](O)(C4CCC4)[C@H](C)C3)n2)c1 ?
Pf Dd2 inh: 8.91µM

Results for Nc1cc(N2CCN(C(=O)C3CCOCC3)CC(O)C2)ncn1 (centres undefined) ?
Pf Dd2 inh: inactive

How did CCOC(=O)c1ccc(NC(=O)CC2Nc3cc(C)c(C)cc3NC2=O)cc1 (centres undefined) do in these assays?
Pf Dd2 inh: 4µM

Results for O=C([C@@H]1C[C@H](F)CN1C(=O)NC1CCCC1)N1CCc2ccccc2C1 ?
Pf Dd2 inh: inactive

How did COc1ccc(N2C(=O)CSC23C(=O)N(CC(N)=O)c2ccccc23)cc1 (centres undefined) do in these assays?
Pf Dd2 inh: inactive

What do the screens show for `CN1CC2(CCN(Cc3ccccn3)CC2)CC1C(=O)N1CCOCC1` (centres undefined)?
Pf Dd2 inh: inactive

Results for CCc1c(C)c2ccc(O)c(CN3CCN(c4ccccc4)CC3)c2oc1=O ?
Pf Dd2 inh: 1.3µM

How did CCC(C)NC(=O)C1COC2(CCN(C(=O)c3cccc(OC)c3)CC2)N1C(=O)c1ccccc1 (centres undefined) do in these assays?
Pf Dd2 inh: inactive

What do the screens show for `COC[C@@H]1CN(C(=O)c2ccc(C(C)(C)C)cc2)C[C@H]1c1nc(C)no1`?
Pf Dd2 inh: inactive

Results for O=C(NCc1cccn1Cc1ccccc1)Nc1cccc(C(F)(F)F)c1 ?
Pf Dd2 inh: 8.91µM
